Measurements reported in the supplement of paper PMC11732987, “Enantioselective OTUD7B fragment discovery through chemoproteomics screening and high-throughput optimisation” (Communications Chemistry, 2025).

Key:
Test in all cases: log2 ratio of Biotin-Ahx-Ub-VS probe labelling (fragment/DMSO); higher = less target engagement (more negative = stronger competition), active = hit call of the paper (q ≤ 0.05, log2 ratio ≤ -1)
Conditions in all cases: compound concentration: 200 uM; treatment time: 3 h
USP42 = biological target: T1, USP42 (UniProt Q9H9J4)
T1 sequence (whole entry): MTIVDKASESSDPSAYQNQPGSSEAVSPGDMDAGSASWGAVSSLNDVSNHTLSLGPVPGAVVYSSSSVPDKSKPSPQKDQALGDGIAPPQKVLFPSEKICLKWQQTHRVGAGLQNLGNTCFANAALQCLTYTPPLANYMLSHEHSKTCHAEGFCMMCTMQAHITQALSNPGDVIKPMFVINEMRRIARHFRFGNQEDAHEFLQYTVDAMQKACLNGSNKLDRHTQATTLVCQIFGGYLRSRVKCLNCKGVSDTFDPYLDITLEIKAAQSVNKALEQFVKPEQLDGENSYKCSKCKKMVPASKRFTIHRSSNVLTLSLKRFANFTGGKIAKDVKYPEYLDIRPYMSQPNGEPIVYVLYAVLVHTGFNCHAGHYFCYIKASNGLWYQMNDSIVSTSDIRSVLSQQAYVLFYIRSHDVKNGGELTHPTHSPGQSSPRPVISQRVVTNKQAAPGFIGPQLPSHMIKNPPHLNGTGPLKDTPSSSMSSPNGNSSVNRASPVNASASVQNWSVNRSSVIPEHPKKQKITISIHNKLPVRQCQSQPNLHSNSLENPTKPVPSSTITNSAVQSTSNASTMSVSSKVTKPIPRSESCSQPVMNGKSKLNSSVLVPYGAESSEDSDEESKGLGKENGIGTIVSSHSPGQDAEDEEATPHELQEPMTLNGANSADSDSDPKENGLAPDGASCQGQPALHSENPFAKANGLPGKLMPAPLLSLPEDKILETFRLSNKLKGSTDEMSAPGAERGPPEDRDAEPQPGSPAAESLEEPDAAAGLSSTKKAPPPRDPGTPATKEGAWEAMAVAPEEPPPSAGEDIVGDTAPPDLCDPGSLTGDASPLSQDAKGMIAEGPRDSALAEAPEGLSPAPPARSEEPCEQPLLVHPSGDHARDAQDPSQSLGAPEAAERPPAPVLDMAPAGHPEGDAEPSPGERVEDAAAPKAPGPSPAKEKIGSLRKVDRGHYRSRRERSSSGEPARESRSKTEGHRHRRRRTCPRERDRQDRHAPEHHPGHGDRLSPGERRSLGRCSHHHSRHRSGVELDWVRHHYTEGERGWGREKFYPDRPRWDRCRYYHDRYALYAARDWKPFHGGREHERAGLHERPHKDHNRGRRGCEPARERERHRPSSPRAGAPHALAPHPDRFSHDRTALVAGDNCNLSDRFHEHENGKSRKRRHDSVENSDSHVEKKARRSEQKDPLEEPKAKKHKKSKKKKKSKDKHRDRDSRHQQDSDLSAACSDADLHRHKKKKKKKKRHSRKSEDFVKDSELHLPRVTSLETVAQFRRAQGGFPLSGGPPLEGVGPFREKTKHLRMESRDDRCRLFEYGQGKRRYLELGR
In short: (§1)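 Using Biotin-Ahx-Ub-VS at 0.5 µM final for 1 h, DUBs were labelled in HEK293T lysate (495 µg per sample) that had first been treated in triplicate with fragment at 200 µM or vehicle for 3 h. NeutrAvidin enrichment, LysC and trypsin digestion and diaPASEF LC-MS/MS followed. Spectronaut label-free quantities were global-median-normalised. Values are average log2 fragment/vehicle ratios by unpaired t-test, using proteins with ≥2 unique peptides.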

USP46 = USP46 (UniProt P62068)
In short: as §1

USP47 = biological target: T2, USP47 (UniProt Q96K76)
T2 sequence (whole entry): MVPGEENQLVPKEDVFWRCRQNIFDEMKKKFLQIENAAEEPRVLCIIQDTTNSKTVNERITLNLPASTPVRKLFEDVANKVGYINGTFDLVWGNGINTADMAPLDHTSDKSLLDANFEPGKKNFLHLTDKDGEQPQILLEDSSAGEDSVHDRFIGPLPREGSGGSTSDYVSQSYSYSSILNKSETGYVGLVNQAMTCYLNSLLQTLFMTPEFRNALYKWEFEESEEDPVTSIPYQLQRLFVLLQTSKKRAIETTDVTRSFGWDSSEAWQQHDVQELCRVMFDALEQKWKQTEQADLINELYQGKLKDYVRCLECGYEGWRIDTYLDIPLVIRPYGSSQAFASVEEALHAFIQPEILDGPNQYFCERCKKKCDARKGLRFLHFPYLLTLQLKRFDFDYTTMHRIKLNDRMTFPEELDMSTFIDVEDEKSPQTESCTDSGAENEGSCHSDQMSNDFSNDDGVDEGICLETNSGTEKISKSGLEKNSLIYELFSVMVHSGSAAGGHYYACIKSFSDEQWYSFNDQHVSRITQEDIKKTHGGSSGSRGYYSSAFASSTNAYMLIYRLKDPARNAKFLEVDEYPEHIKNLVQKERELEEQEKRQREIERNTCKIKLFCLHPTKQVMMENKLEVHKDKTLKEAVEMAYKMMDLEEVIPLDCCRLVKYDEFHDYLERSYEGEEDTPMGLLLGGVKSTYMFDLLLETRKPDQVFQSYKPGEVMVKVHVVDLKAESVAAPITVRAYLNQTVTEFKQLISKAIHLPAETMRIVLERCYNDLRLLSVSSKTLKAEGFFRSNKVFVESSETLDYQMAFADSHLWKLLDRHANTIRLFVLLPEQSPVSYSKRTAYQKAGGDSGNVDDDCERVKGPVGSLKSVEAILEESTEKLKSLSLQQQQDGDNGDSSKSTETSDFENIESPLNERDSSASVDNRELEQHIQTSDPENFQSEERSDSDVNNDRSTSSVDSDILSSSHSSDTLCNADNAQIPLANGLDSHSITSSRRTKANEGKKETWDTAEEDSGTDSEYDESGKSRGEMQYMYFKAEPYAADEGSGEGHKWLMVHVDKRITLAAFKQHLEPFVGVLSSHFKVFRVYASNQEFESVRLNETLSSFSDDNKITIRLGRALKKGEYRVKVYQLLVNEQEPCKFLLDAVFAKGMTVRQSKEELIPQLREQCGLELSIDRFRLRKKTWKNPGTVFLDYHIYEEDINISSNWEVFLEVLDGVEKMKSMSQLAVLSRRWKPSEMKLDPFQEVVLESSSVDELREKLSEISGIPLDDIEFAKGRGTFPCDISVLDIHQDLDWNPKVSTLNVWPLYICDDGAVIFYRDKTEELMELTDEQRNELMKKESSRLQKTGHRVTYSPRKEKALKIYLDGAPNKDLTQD
In short: as §1

USP48 = biological target: T3, USP48 (UniProt Q86UV5)
T3 sequence (whole entry): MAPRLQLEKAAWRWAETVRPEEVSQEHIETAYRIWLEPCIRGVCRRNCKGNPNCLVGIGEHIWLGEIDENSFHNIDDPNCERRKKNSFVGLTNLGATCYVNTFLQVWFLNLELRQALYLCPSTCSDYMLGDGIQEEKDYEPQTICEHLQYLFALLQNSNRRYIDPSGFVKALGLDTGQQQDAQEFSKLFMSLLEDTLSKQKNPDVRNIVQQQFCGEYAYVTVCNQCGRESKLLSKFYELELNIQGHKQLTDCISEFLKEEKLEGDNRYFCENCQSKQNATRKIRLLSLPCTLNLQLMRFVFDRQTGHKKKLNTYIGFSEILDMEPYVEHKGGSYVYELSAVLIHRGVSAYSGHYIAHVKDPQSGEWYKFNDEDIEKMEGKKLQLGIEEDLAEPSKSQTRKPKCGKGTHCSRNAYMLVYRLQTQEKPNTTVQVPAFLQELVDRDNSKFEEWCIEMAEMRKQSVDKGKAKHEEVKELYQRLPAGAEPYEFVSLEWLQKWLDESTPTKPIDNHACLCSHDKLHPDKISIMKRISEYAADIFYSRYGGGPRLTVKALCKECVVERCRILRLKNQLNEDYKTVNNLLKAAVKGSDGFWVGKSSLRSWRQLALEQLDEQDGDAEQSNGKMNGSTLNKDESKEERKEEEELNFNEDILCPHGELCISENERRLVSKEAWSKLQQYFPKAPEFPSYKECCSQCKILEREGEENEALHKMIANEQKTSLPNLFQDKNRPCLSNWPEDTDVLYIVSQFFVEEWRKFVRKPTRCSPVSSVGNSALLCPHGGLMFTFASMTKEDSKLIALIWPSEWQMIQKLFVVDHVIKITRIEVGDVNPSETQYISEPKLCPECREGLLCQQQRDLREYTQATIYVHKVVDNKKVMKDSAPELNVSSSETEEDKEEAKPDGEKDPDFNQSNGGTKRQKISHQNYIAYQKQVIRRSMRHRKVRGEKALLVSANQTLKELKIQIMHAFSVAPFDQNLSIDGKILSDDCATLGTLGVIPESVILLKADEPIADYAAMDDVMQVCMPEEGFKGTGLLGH
In short: as §1

USP5 = biological target: T4, USP5 (UniProt P45974)
T4 sequence (whole entry): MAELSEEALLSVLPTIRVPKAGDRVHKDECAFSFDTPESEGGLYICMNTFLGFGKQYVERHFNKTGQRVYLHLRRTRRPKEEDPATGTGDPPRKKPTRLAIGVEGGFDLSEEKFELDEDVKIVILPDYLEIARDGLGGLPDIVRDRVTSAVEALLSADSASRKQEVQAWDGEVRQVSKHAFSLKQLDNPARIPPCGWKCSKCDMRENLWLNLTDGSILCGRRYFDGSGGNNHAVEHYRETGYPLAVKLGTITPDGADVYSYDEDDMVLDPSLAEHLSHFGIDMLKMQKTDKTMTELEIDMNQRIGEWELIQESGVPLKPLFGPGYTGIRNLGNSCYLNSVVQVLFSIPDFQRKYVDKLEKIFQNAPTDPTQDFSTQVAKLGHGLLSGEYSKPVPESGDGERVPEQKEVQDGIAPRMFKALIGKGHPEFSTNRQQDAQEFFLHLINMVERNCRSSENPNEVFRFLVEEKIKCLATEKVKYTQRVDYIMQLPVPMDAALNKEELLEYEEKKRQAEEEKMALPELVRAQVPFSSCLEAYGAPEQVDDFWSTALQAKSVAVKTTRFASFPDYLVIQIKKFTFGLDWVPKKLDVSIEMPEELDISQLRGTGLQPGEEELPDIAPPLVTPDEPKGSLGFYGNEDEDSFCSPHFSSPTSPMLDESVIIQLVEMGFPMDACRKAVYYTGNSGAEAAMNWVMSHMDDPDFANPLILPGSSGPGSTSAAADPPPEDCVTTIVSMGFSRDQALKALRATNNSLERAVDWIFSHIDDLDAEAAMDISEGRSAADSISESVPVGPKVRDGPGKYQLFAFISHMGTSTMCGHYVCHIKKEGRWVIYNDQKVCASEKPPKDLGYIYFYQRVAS
In short: as §1

USP54 = USP54 (UniProt Q70EL1)
In short: as §1

USP7 = USP7 (UniProt Q93009)
In short: as §1

USP8 = biological target: T5, USP8 (UniProt P40818)
T5 sequence (whole entry): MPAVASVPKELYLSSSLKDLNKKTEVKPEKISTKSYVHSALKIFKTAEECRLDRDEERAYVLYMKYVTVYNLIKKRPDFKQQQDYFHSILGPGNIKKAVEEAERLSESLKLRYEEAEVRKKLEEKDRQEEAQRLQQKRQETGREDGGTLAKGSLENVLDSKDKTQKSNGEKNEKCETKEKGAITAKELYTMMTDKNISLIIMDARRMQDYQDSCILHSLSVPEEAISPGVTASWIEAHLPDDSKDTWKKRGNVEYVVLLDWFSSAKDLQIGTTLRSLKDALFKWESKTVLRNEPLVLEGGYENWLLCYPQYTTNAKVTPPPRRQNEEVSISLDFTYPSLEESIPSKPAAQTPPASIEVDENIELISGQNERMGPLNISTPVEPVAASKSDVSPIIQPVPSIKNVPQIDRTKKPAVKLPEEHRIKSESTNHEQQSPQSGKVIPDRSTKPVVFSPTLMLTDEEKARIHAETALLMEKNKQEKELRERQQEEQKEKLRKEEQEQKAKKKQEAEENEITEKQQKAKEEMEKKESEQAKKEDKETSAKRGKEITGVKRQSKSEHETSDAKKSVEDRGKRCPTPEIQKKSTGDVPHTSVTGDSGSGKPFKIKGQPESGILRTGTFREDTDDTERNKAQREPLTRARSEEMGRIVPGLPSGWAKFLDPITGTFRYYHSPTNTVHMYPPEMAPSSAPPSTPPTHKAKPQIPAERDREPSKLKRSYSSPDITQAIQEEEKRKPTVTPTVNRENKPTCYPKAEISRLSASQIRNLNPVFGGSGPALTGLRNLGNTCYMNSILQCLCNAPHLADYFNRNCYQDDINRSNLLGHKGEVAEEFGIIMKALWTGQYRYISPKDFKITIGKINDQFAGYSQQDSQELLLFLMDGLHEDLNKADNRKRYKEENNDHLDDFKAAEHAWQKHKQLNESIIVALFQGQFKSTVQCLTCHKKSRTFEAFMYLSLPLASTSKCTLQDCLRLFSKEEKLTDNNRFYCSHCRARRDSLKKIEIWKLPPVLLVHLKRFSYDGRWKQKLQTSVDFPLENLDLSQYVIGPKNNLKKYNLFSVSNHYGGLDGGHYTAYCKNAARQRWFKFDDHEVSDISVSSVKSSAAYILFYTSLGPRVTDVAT
In short: as §1

Measured: log2 ratio of Biotin-Ahx-Ub-VS probe labelling

Sequence of USP7 (Q93009 whole entry, looked up): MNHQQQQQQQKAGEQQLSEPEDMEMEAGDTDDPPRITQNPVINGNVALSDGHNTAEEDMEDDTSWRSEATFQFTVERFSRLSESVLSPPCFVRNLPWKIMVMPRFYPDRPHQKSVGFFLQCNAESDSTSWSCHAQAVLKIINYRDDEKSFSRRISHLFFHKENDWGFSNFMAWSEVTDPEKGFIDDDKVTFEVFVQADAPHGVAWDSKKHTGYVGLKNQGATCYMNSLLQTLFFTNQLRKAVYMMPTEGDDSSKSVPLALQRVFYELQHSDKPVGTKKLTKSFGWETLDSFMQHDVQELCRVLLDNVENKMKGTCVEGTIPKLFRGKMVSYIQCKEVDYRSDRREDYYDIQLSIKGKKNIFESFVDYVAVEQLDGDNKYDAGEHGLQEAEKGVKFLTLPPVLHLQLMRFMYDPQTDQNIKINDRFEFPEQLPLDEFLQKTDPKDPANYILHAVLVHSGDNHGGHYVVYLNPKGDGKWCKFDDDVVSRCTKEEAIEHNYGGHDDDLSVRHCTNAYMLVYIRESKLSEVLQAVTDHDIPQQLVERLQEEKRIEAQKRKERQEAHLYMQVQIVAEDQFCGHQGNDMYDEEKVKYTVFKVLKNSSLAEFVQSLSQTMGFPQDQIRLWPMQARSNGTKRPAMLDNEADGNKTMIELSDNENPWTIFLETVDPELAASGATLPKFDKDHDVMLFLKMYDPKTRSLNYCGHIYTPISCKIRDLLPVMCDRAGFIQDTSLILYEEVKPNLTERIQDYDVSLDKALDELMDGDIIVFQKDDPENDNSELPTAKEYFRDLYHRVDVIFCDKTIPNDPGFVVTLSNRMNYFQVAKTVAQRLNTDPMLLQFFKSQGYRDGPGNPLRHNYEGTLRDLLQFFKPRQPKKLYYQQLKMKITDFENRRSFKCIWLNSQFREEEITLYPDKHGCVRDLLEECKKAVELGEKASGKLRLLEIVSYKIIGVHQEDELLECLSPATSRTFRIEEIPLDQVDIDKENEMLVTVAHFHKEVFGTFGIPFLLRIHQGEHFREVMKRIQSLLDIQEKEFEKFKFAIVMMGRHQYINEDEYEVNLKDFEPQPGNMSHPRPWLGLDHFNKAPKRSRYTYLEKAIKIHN
Sequence of USP46 (P62068 whole entry): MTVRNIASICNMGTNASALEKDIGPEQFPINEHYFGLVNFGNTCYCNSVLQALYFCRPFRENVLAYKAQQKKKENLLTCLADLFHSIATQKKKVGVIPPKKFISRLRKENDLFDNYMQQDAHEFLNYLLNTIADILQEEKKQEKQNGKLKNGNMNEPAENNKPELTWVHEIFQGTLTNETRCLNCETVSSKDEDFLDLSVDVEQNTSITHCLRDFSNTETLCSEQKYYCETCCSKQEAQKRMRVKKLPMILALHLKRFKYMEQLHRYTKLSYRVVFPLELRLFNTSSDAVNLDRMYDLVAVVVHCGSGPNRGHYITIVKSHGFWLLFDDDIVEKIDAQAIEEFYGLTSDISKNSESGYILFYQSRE
Sequence of USP54 (Q70EL1 whole entry): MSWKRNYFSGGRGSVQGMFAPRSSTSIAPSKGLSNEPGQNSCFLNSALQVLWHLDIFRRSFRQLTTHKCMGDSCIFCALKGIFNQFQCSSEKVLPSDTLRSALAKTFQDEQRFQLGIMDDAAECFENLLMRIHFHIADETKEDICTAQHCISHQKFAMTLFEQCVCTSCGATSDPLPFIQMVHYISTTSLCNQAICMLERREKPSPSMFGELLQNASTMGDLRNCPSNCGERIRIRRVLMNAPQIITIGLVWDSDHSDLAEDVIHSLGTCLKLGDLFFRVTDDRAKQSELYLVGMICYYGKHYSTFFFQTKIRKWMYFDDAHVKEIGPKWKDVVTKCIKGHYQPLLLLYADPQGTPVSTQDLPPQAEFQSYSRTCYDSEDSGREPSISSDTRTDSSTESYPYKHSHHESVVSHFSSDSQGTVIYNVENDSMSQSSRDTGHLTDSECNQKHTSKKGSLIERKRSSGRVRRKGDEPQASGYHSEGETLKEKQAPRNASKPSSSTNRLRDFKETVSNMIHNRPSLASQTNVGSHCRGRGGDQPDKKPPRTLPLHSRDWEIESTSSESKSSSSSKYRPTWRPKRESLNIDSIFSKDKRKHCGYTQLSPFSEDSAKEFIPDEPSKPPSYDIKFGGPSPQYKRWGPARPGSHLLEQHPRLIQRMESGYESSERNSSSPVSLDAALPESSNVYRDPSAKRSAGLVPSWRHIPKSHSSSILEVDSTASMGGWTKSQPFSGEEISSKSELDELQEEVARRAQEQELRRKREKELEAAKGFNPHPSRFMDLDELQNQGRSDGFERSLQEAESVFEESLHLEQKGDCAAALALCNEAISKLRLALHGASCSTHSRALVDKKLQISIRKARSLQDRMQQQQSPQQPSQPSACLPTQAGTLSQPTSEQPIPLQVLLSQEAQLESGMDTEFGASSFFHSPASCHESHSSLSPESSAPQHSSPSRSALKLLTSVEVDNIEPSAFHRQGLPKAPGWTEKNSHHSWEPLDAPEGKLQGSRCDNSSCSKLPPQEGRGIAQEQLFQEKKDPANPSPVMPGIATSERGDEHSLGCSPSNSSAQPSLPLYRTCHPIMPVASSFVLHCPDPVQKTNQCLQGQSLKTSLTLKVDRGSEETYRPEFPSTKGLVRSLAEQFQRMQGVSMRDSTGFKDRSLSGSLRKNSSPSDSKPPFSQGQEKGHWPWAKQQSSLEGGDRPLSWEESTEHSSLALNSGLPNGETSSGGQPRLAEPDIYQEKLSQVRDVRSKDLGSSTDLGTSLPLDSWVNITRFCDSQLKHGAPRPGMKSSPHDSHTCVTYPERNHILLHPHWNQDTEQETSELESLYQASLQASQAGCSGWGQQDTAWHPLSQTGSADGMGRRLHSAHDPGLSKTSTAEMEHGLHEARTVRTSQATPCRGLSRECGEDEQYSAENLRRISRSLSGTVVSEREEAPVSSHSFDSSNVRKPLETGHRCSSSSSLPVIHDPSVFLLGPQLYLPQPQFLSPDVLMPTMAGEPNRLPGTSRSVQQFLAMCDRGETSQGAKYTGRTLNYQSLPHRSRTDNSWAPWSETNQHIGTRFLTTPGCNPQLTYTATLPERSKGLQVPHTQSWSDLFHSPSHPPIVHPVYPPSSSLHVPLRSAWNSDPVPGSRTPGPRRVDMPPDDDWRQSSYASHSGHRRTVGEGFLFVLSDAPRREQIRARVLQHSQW

O=C(CCl)NCCC1=CCCCC1
inactive: USP42 0.91 | USP46 -0.0411 | USP47 -0.145 | USP48 0.0648 | USP5 0.0523 | USP54 0.116 | USP7 -0.402 | USP8 0.244
